High-throughput results deposited in PubChem BioAssay by The Scripps Research Institute Molecular Screening Center.
The list is not random: actives were taken first. Their share in the collection is about 0.87%.
IDE cell activ – human IDE activators in live cells, primary screen, fluorescence polarization, HEK cells, FAbeta-B substrate. Insulin-degrading enzyme (Homo sapiens), P14735. FAbeta-B cleavage; 0% vehicle, 100% cell-free pure enzyme wells. activation, % at 5.96 µM. 0.073% of 340,000 active;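 active = activation above the mean of all tested compounds plus 3 SD, set per screening campaign, cut at about 17% in these data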
IDE inh – human IDE inhibitors in live cells, primary screen, fluorescence polarization, HEK cells, FAbetaB substrate; Insulin-degrading enzyme (Homo sapiens), P14735; FAbetaB cleavage; inhibition, % at 5.59 µM; 0.41% of 320,000 active; AID 434962, 2010;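 active = percent inhibition above the average of all tested compounds plus 3 SD, set per screening campaign, cut at about 16% in these data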;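 also: IDE supplied by intact live HEK cells; FP after avidin binding of uncleaved biotin substrate so inhibition keeps polarization high; 0% = DMSO wells and 100% = 60 µM reference IDE inhibitor Ii1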
TLR9-MyD88 block – inhibitors of TLR9-MyD88 association in cells, primary screen, cell-based, CHO, BLA complementation, fluorescence; AID 504734, 2011; CCF4 FRET ratio; 0.21% of 340,000 active; inhibition, % at 4.98 µM; Toll-like receptor 9 (Homo sapiens) + Myeloid differentiation primary response protein …;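 active = inhibition above the mean over all tested compounds plus 3 SD, cut at about 21% in these data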;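 also: 0% = DMSO only wells and 100% = clavulanate BLA inhibitor control wells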
Target sequence (Q99836 whole entry, looked up): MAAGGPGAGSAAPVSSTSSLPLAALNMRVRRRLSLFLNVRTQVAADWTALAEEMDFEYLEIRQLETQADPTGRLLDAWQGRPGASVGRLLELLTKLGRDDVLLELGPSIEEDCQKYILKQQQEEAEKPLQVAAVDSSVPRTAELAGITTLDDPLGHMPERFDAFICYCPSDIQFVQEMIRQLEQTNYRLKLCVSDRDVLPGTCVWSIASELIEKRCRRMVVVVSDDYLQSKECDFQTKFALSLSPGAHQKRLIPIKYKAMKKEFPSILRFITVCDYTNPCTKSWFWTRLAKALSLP
Target sequence (Q9NR96 whole entry, looked up): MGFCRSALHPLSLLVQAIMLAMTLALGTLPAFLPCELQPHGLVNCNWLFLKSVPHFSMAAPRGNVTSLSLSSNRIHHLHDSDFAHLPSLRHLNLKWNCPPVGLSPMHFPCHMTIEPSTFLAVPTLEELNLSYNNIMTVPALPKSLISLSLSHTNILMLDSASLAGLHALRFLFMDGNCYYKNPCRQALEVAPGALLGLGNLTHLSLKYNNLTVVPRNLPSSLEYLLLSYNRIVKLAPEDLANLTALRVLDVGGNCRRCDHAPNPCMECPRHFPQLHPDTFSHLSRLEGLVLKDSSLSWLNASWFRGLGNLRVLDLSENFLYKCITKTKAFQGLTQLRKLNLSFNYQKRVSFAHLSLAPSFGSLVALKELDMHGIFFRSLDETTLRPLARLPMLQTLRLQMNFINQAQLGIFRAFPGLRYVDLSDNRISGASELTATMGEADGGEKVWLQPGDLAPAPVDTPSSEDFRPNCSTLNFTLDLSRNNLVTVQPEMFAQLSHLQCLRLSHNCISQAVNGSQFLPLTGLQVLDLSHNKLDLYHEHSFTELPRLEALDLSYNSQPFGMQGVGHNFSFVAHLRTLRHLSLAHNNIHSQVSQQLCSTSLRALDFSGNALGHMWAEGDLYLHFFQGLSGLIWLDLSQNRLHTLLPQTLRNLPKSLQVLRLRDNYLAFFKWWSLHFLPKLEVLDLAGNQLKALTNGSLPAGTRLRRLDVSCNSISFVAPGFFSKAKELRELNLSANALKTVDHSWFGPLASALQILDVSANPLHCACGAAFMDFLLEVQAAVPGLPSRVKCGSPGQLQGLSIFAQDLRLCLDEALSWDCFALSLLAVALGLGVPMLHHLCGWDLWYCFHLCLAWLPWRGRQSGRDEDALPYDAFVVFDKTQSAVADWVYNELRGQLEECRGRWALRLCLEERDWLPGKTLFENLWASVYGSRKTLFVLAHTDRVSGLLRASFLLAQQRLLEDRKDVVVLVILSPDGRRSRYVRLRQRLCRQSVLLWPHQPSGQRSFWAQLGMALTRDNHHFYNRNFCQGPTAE
NOD2-RIPK2 inh – NOD2-RIPK2 binding disruptors in cells, primary screen, fluorescence, CHO cells, BLA complementation. CCF4 ratio. 0.38% of 360,000 active. inhibition, % at 4.98 µM. Receptor-interacting serine/threonine-protein kinase 2 (Homo sapiens), O43353; in the data active = inhibition above about 21%;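 also: 0% = vehicle only and 100% = reference blocker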
TLR4 MyD88 comp – inhibitors of TLR4-MyD88 association in cells, primary screen, cell-based, HeLa CL3-4, BLA complementation, FRET ratio; Toll-like receptor 4 (Homo sapiens) + Myeloid differentiation primary response protein …; HeLa CL3-4 TLR4/MyD88 BLA complementation; inhibition, % at 8.4 µM; 0.18% of 200,000 active; AID 861, 2007; in the data active = inhibition above about 25%;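 also: 0% = vehicle and 100% = reference inhibitor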
TLR4 MyD88 cnf – TLR4-MyD88 association inhibitors, retest, confirmation, cell-based, HeLa CL3-4, BLA complementation, FRET ratio; inhibition, % at 8.4 µM; 50% of 350 active; CCF4 FRET ratio; shares compounds with TLR4 MyD88 comp;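 active = mean inhibition across three repeat runs above about 25% carried over from the earlier screen, limit read from the data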;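 also: plate controls were DMSO only for no effect and clavulanic acid blocking BLA at full dose for full effect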
BLA inh HeLa – inhibits beta-lactamase activity, counter-screen to TLR4-MyD88 binding inhibitors; shares compounds with TLR4 MyD88 comp; HeLa BLA reporter, CCF4 FRET ratio; inhibition, % at 8.4 µM; 63% of 350 active;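 active = mean inhibition over three repeats above about 26% taken from the earlier screen, limit read from the data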;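 also: HeLa cells stably expressing beta-lactamase reporter as counterscreen for TLR4-MyD88 inhibitors; 0% = DMSO and 100% = clavulanic acid full inhibition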
IDE inh confirm – human IDE inhibitors in live cells, confirmation, fluorescence polarization, HEK cells, FAbetaB substrate; inhibition, % at 5.59 µM; shares compounds with IDE inh; FAbetaB cleavage; 51% of 1,200 active;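 active = mean inhibition across triplicate wells above the cutoff set by the earlier primary insulin-degrading enzyme screen, cut at about 16% in these data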;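 also: 0% = DMSO wells and 100% = 60 µM reference IDE inhibitor Ii1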
HEK cytotox – cytotoxicity in HEK cells, cytotoxicity control for IDE inhibitor project, cell-based, luminescence; inhibition, % at 5.59 µM; HEK293 cytotoxicity, ATP luminescence; shares compounds with IDE inh; 28% of 1,200 active; in the data active = inhibition above about 22%;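 also: 0% = vehicle wells and 100% = reference cytotoxic drug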
TLR9-MyD88 cf – TLR9-MyD88 association inhibitors, retest, confirmation, cell-based, CHO, BLA complementation, fluorescence, triplicate. AID 540250, 2011. CCF4 FRET ratio. inhibition, % at 4.98 µM. 51% of 680 active. shares compounds with TLR9-MyD88 block;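 active = mean inhibition across three repeats above about 21% taken from the earlier screen, limit read from the data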;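 also: blue over green emission ratio reports constitutive TLR9 MyD88 association via BLA complementation; 0% = DMSO vehicle wells and 100% = clavulanate BLA inhibitor wells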
BLA counter-1 – beta-lactamase reporter inhibitors in CHO cells, artefact control for TLR9-MyD88 binding inhibitor project, cell-based, fluorescence | shares compounds with TLR9-MyD88 block | CHO-BLA cells, CCF4 FRET ratio, BLA reporter | inhibition, % at 4.98 µM | 7% of 680 active | AID 540251, 2011;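 active = mean inhibition above a 50% cutoff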;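 also: counterscreen of TLR9-MyD88 hits on CMV-driven BLA in CHO-K1 cells; 0% = DMSO alone and 100% = clavulanate blocking BLA; higher means less blue over green ratio so more BLA blockade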
TLR9 CHO tox – CHO cell viability loss – luminescence, single concentration, cytotoxicity control for TLR9-MyD88 binding inhibitor project. shares compounds with TLR9-MyD88 block. TLR9-MyD88 CHO cells cytotoxicity. inhibition, % at 4.98 µM. 39% of 680 active. AID 588336, 2011; in the data active = inhibition above about 11%
NOD2-RIPK2 conf – NOD2-RIPK2 binding disruptors, retest, confirmation, fluorescence, CHO cells, BLA complementation, triplicate | 70% of 1,200 active | CCF4 FRET | shares compounds with NOD2-RIPK2 inh | inhibition, % at 4.98 µM;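 active = mean inhibition across replicates above a set limit taken from the earlier primary screen, cut at about 21% in these data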;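 also: 0% = DMSO-only wells and the high end = clavulanate BLA-blocked wells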
BLA counter-2 – hits BLA reporter in NOD2-RIPK2 inhibitor counterscreen. CHO BLA reporter, CCF4 FRET ratio. 57% of 1,200 active. shares compounds with NOD2-RIPK2 inh. inhibition, % at 4.98 µM. AID 624371;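 active = mean inhibition above the low-control mean inhibition plus three low-control SD, cut at about 11% in these data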;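 also: 0% = DMSO only wells and 100% = clavulanate high control wells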
The depositor's hits bear a star; / = no result shown.

SMILES | IDE cell activ | IDE inh | TLR9-MyD88 block | NOD2-RIPK2 inh | TLR4 MyD88 comp | TLR4 MyD88 cnf | BLA inh HeLa | TLR9-MyD88 cf | BLA counter-1 | TLR9 CHO tox | NOD2-RIPK2 conf | BLA counter-2 | others
CCc1cc2c(=O)c(-c3nc4ccccc4n3C)c(C)oc2c(CN(CC)CC)c1O | -1 | 1 | -13 | -12 | 0 | / | / | / | / | / | / | /
CN(C)c1ccc(/C=C/C(=O)c2cccc(Br)c2)cc1 | -172 | 107* | 33* | 60* | 63* | 66* | 90* | 27* | 34 | -2 | 64* | 68* | IDE inh confirm=110*;HEK cytotox=26*
Cn1cc(/C=C2\SC(=S)N(NC(=O)c3cccc(Cl)c3)C2=O)c2ccccc21 | -21 | / | -13 | -8 | / | / | / | / | / | / | / | /
CC1CCCCC1NC(=O)CN1C(=O)c2cccc(N)c2C1=O (configuration not stated) | 4 | / | 38* | 47* | 33* | 33* | 52* | 18 | 25 | 0 | 42* | 48*
Cc1n[nH]c(C)c1N1C(=O)c2cccc3c(Br)ccc(c23)C1=O | 2 | 2 | 48* | 57* | 73* | 45* | 79* | 22* | 26 | 4 | 71* | 59*
COc1ccc(-c2cc(N)n(S(=O)(=O)c3c(F)c(F)c(F)c(F)c3F)n2)cc1OC | 9 | -4 | 18 | 59* | 27* | 17 | -11 | / | / | / | 86* | 18*
O=C(CCl)NC1(C(=O)O)CCCC1 | / | / | 3 | -3 | / | / | / | / | / | / | / | /
CN(C)c1ccc(/C=C/c2nc3ccccc3s2)cc1 | -4 | 14 | 30* | 22* | 45* | 44* | 68* | 46* | 59* | 26* | 57* | 70*
Nc1ccc2c3c(cccc13)C(=O)N(c1ccccc1)C2=O | -14 | / | 28* | 31* | 25* | 18 | 39* | 13 | 16 | 4 | 36* | 42*
CN(C)c1[nH]c(=O)c(C#N)c2c1CCN2Cc1ccccc1 | 1 | 4 | -5 | -4 | 9 | / | / | / | / | / | / | /
CN(CC(=O)Nc1ccc(F)c(F)c1F)C(=O)C1COc2ccccc2O1 (configuration not stated) | 4 | 4 | -5 | -3 | / | / | / | / | / | / | / | /
CCOc1ccccc1NC(=O)c1nc(S(=O)(=O)Cc2ccccc2)ncc1Cl | 0 | 0 | 9 | 15 | / | / | / | / | / | / | / | /
CC(=O)C1=NN(c2ccccc2)C(c2ccc3c(c2)OCO3)N1c1ccccc1 (configuration not stated) | 1 | 1 | 20 | 21* | 28* | 17 | 36* | / | / | / | 39* | 49*
N#CCc1nn2c(-c3ccccc3)ccnc2c1C#N | -3 | 5 | -8 | -17 | / | / | / | / | / | / | / | /
CCCCNC(=O)CN1C(=O)c2cccc(N)c2C1=O | 7 | / | 38* | 45* | 38* | 27* | 48* | 17 | 20 | -2 | 45* | 48*
COc1cccc(N2C(=O)CC(N3CCN(c4ccc([N+](=O)[O-])cc4)CC3)C2=O)c1 (configuration not stated) | 4 | -4 | -3 | 1 | / | / | / | / | / | / | / | /
C/C(=N\Nc1ccc([N+](=O)[O-])cc1)c1ccc2c(c1)OCO2 | 1 | 3 | 32* | 23* | 32* | 35* | 60* | 28* | 27 | 8 | 19 | 25*
Cc1cccc(C)c1-n1c(C)cc(/C=N\Nc2ccc([N+](=O)[O-])cn2)c1C | 1 | 2 | 44* | 30* | 29* | 35* | 64* | 31* | 27 | 0 | 61* | 62*
O=c1oc2cc(O)ccc2cc1-c1nc2c(s1)CCc1ccccc1-2 | 31* | 128* | 47* | 44* | 52* | 69* | 99* | 67* | 79* | 2 | 72* | 85* | IDE inh confirm=26*;HEK cytotox=16
Nc1nnc(CC(=O)N/N=C/c2ccc(-c3ccc(Cl)cc3Cl)o2)s1 | -6 | 8 | 5 | -14 | / | / | / | / | / | / | / | /
CC(=O)c1cccc(NS(=O)(=O)c2ccc3c(c2)N(C(C)=O)CCO3)c1 | 2 | -1 | -1 | -10 | / | / | / | / | / | / | / | /
C/C(=N\Nc1ccc([N+](=O)[O-])cc1)c1cc2ccccc2o1 | -20 | 18* | 58* | 57* | 60* | 54* | 87* | 44* | 46 | 2 | 67* | 72* | IDE inh confirm=8;HEK cytotox=10
O=C1c2cccc3c(N4CCCCC4)ccc(c23)C(=O)N1c1ccccc1O | -115 | 89* | 49* | 52* | 28* | 26* | 39* | 32* | 31 | 7 | 60* | 66* | IDE inh confirm=152*;HEK cytotox=18
CCCS(=O)(=O)NC(=O)C1(C)CCCN(C(=O)c2ccc(OC)cc2OC)C1 (configuration not stated) | / | / | / | -1 | / | / | / | / | / | / | / | /
